Inconclusive results are not listed. Where a call stands in place of a potency, no number is given. Unmarked numbers belong to inactive results. Activity calls are given as the source filed them. Unless noted, calls come from the whole dose curve; as a rule, active = well fitted curve in the direction sought with a large enough effect in the repeat runs; inconclusive = weak or mixed curves; inactive = no such curve, though single readings can be large; an effect the other way counts as inactive or inconclusive.
Tests used:
[1] = target: Peroxisome proliferator-activated receptor gamma (Homo sapiens) (UniProt P37231); assay: qHTS assay to identify small molecule antagonists of the peroxisome proliferator-activated receptor gamma (PPARg) signaling pathway (AID 743191; calls by dose curve; note: nearly all actives have a fitted effect of over 30% in size; note: potency is the fitted concentration of half-maximal effect; for ratio activity, negative = inhibition: series mostly up to about 63 µM)
Summary of the method: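 Beta-lactamase reporter under UAS control in HEK293H PPARg-bla cells; compound treatment 17 h at 37C. Read-out: fluorescence intensity after 1 h room-temperature incubation with LiveBLAzer B/G FRET substrate.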

[2] = qHTS assay to identify small molecule antagonists of the peroxisome proliferator-activated receptor gamma (PPARg) signaling pathway - cell viability counter screen (AID 743194); note: nearly all actives have a fitted effect of over 55% in size
Summary of the method: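 Viability was measured as CellTiter-Glo luminescence in GeneBLAzer PPARg UAS-bla HEK293H cells. These cells had been exposed 17 h at 37 C to compounds together with rosiglitazone at 50 nM final, with the beta-lactamase readout taken in the same wells.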

[3] = qHTS assay for small molecule agonists of the antioxidant response element (ARE) signaling pathway - cell viability counter screen (AID 743203; calls by dose curve; note: nearly all actives have a fitted effect of over 55% in size)
Summary of the method: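 Cells (ARE-bla HepG2, 2,000/well) receive DMSO-dissolved compounds after a 5 hrs rest. Plates incubate 16 hrs at 37C/5% CO2. CellTiter-Glo luminescence is then recorded after 30 min at room temperature.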

[4] = qHTS assay for small molecule activators of the heat shock response signaling pathway (AID 743210; active = well fitted activation curve with a large enough effect in the signal ratio in the repeat runs, with a control signal flat, not every such curve was filed as active; the % refers to the signal ratio;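 note: HeLa cells with beta-lactamase reporter driven by heat shock elements; series mostly up to about 63 µM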)
Summary of the method: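 In HSE-bla HeLa cells, 5 h compound incubation (37 C) precedes addition of LiveBLAzer B/G substrate; after 2.5 h at room temperature, fluorescence intensity indicates reporter induction.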

[5] = target: Peroxisome proliferator-activated receptor delta (Homo sapiens) (UniProt Q03181); assay: qHTS assay to identify small molecule agonists of the peroxisome proliferator-activated receptor delta (PPARd) signaling pathway (AID 743212; calls by dose curve)
Summary of the method: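 HEK293H UAS-bla reporter cells, human PPARd system; compounds delivered in DMSO after 5 h plating, then at 37 C. Beta-lactamase FRET read, 2 h RT substrate step.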

[6] = target: Peroxisome proliferator-activated receptor delta (Homo sapiens) (UniProt Q03181); assay: qHTS assay to identify small molecule antagonists of the peroxisome proliferator-activated receptor delta (PPARd) signaling pathway (AID 743215; active = well fitted inhibition curve with a large enough effect in the signal ratio in the repeat runs, not every such curve was filed as active; the % refers to the signal ratio;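 note: cells stimulated with agonist L165041 at 300 nM final during compound exposure; series mostly up to about 62 µM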)
Summary of the method: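 Antagonist-mode beta-lactamase reporter screen: HEK293H cells with UAS-bla under PPARd control, stimulated by 300 nM L165041 (final) alongside test compound for 17 h at 37 C, then FRET fluorescence after 2 h substrate incubation.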

[7] = target: Bile acid receptor (Homo sapiens) (UniProt Q96RI1); assay: qHTS assay to identify small molecule antagonists of the farnesoid-X-receptor (FXR) signaling pathway (AID 743217; active = well fitted inhibition curve with a large enough effect in the signal ratio in the repeat runs, not every such curve was filed as active; the % refers to the signal ratio)
Summary of the method: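 Beta-lactamase reporter under UAS control in HEK 293T cells; compound exposure 16 h at 37 °C in the presence of chenodeoxycholic acid (50 uM final); signal from B/G FRET substrate after 2 h at room temperature.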

[8] = qHTS assay to identify small molecule agonists of the farnesoid-X-receptor (FXR) signaling pathway - cell viability counter screen (AID 743218); note: nearly all actives have a fitted effect of over 45% in size; note: potency is the fitted concentration of half-maximal effect
Summary of the method: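 In GeneBLAzer FXR-UAS-bla HEK 293T cells, compounds act for 16 h at 37 C. Cell viability is then scored in the reporter wells by CellTiter-Glo, 30 min at RT, luminescence.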

[9] = target: Bile acid receptor (Homo sapiens) (UniProt Q96RI1); assay: qHTS assay to identify small molecule agonists of the farnesoid-X-receptor (FXR) signaling pathway (AID 743220; active = well fitted activation curve with a large enough effect in the signal ratio in the repeat runs, not every such curve was filed as active; the % refers to the signal ratio)
Summary of the method: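 Beta-lactamase reporter under UAS control in GeneBLAzer FXR HEK 293T cells (5000/well) measured with LiveBLAzer FRET substrate after 2 h at room temperature. Compound exposure lasted 16 h at 37C.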

[10] = qHTS assay to identify small molecule antagonists of the farnesoid-X-receptor (FXR) signaling pathway - cell viability counter screen (AID 743221; active = well fitted cell-killing curve with a large enough effect in the repeat runs, not every such curve was filed as active; note: nearly all actives have a fitted effect of over 50% in size; note: potency is the fitted concentration of half-maximal effect)
Summary of the method: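 Cytotoxicity counter screen run in the FXR-bla reporter wells: HEK 293T cells exposed to compound with 50 uM (final) chenodeoxycholic acid for 16 h, 37 C, then viability measured by CellTiter-Glo luminescence after 30 min, room temperature.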

[11] = qHTS assay to identify small molecule agonists of the vitamin D receptor (VDR) signaling pathway - cell viability counter screen (AID 743224); note: series mostly up to about 63 µM; nearly all actives have a fitted effect of over 50% in size
Summary of the method: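 VDR-bla cell line, quantitative HTS format; 16 h compound incubation (37C, 5% CO2); ATP-based CellTiter-Glo luminescence measured in the reporter assay wells.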

[12] = qHTS assay to identify small molecule that activate the aryl hydrocarbon receptor (AhR) signaling pathway - cell viability counter screen (AID 743086);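 note: HepG2 liver cells carrying the AhR DRE luciferase reporter; series mostly up to about 70 µM; nearly all actives have a fitted effect of over 45% in size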
Summary of the method: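 Cytotoxicity counter screen: CellTiter-Fluor signal (30 min, 37 C) in 4000 HepG2 cells/well carrying the DRE-luciferase reporter, following 24 h compound exposure at 37 C.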

[13] = qHTS assay for small molecule agonists of the antioxidant response element (ARE) signaling pathway (AID 743202; active = well fitted activation curve with a large enough effect in the signal ratio in the repeat runs, not every such curve was filed as active; the % refers to the signal ratio)
Summary of the method: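 An ARE-responsive beta-lactamase gene stably integrated in HepG2 cells serves as reporter. After 5 h plating and 16 h compound incubation at 37 C, fluorescence of the B/G FRET substrate was measured.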

[14] = qHTS assay for small molecule activators of the heat shock response signaling pathway - cell viability counter screen (AID 743209); note: nearly all actives have a fitted effect of over 50% in size
Summary of the method: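 Quantitative HTS format, Tox21 10K library. HeLa cells carrying an HSE-driven beta-lactamase reporter were treated 5 h at 37 C, then assessed for viability by CellTiter-Glo luminescence.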

[15] = qHTS assay to identify small molecule agonists of the peroxisome proliferator-activated receptor delta (PPARd) signaling pathway - cell viability counter screen (AID 743211); note: nearly all actives have a fitted effect of over 55% in size
Summary of the method: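 Viability was measured as CellTiter-Glo luminescence (30 min, room temperature) in the same wells as the beta-lactamase readout. GeneBLAzer PPARd UAS-bla HEK293H cells received compound after 5 h plating and were incubated 17 h at 37 C.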

[16] = qHTS assay to identify small molecule antagonists of the peroxisome proliferator-activated receptor delta (PPARd) signaling pathway - cell viability counter screen (AID 743213); note: nearly all actives have a fitted effect of over 50% in size; note: potency is the fitted concentration of half-maximal effect
Summary of the method: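 HEK293H PPARd UAS-bla cells, 5 h pre-incubation, compound + L165041 300 nM final, 17 h 37 C; B/G FRET substrate 2 h RT; then CellTiter-Glo 30 min RT, luminescence.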

[17] = target: Vitamin D3 receptor (Homo sapiens) (UniProt P11473); assay: qHTS assay to identify small molecule agonists of the vitamin D receptor (VDR) signaling pathway (AID 743222; calls by dose curve)
Summary of the method: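 Agonist activity measured in VDR-bla reporter cells. Exposure 16 h, 37C, 5% CO2; detection by B/G FRET substrate, 2 h RT.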

[18] = target: Vitamin D3 receptor (Homo sapiens) (UniProt P11473); assay: qHTS assay to identify small molecule antagonists of the vitamin D receptor (VDR) signaling pathway (AID 743223; active = well fitted inhibition curve with a large enough effect in the signal ratio in the repeat runs, not every such curve was filed as active; the % refers to the signal ratio)
Summary of the method: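 Antagonist mode: compound added to VDR-bla cells alongside agonist 1alpha,25-dihydroxyvitamin D3 (3 nM final), incubation 16 h at 37C. Read-out is LiveBLAzer FRET fluorescence, 2 h at room temperature.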

[19] = target: Peroxisome proliferator-activated receptor gamma (Homo sapiens) (UniProt P37231); assay: qHTS assay to identify small molecule agonists of the peroxisome proliferator-activated receptor gamma (PPARg) signaling pathway (AID 743094; active = well fitted activation curve with a large enough effect in the signal ratio in the repeat runs, not every such curve was filed as active; the % refers to the signal ratio)
Summary of the method: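 Stably transfected HEK293H cells (GeneBLAzer PPARg UAS-bla) were incubated with test substances for 17 h at 37C after a 5 h pre-incubation; beta-lactamase activity was then detected by FRET substrate fluorescence.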

Peroxisome proliferator-activated receptor gamma (Homo sapiens), sequence (P37231 whole entry, looked up): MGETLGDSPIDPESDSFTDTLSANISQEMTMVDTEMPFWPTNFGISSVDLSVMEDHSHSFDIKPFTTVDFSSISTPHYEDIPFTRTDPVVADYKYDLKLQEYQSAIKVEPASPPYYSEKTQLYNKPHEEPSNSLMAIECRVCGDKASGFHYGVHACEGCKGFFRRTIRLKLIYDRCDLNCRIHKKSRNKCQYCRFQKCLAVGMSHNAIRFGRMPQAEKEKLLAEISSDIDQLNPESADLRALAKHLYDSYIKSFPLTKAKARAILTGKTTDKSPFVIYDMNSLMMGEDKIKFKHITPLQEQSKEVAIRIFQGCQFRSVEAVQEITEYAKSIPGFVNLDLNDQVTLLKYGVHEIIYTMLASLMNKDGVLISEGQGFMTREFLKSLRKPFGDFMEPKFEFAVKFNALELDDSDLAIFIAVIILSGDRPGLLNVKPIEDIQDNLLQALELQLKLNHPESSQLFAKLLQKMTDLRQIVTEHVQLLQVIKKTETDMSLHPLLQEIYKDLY
Bile acid receptor (Homo sapiens), sequence (Q96RI1 whole entry, looked up): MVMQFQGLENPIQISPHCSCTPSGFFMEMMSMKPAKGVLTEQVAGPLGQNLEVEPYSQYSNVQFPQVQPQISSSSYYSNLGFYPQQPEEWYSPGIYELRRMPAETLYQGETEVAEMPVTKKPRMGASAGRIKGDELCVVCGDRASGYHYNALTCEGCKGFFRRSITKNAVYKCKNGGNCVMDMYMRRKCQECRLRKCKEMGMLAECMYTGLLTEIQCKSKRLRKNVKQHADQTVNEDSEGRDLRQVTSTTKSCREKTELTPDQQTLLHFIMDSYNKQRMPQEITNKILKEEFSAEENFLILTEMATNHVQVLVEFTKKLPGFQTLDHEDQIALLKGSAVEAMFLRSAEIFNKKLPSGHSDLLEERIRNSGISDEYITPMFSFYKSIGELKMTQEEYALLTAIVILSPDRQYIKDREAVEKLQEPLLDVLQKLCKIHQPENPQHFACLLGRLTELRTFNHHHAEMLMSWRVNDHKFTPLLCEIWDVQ
Vitamin D3 receptor (Homo sapiens), sequence (P11473 whole entry, looked up): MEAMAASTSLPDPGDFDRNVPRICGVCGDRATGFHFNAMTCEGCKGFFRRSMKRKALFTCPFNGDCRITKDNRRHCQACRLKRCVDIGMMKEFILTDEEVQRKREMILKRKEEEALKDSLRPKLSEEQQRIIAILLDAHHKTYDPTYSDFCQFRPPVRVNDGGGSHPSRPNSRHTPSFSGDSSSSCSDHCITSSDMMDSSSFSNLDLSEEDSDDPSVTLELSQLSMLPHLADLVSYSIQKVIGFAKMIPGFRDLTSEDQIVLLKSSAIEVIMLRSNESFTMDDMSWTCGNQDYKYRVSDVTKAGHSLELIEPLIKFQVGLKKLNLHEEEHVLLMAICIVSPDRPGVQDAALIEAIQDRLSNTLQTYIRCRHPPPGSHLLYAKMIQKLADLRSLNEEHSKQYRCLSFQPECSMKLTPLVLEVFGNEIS
Peroxisome proliferator-activated receptor delta (Homo sapiens), sequence (Q03181 whole entry, looked up): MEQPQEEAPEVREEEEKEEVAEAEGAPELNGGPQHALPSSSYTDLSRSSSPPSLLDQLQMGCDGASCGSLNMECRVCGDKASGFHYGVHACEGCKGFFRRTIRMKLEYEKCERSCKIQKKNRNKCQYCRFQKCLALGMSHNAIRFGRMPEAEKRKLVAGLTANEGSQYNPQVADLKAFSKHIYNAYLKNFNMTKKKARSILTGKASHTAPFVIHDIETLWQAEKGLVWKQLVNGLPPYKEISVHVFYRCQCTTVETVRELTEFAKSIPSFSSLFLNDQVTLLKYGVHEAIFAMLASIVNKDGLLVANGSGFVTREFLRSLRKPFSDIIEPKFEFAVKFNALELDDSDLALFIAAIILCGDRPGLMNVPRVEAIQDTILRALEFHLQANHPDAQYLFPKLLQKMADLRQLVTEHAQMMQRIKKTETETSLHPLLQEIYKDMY

With CC(CCc1ccc(O)cc1)NCCc1ccc(O)c(O)c1 (stereo unspecified) the Potency [1] was “inactive”, the Potency [2] was “inactive” and the Potency [3] was “inactive”. For the same compound, the Potency [4] was “inactive”, the outcome [5] was “inactive” and the Potency [6] was “inactive”. For the same compound, the outcome [7] was “inactive”, the Potency [8] was “inactive” and the Potency [9] was “inactive”. For the same compound, the Potency [10] was “inactive” and the Potency [11] was “inactive”.
In the case of CCC(Cl)CC(Cl)C(Cl)C(Cl)C(Cl)C(C)Cl (stereo unspecified), the Potency [12] is reported as “inactive”, the ratio activity, negative = inhibition [1] is reported as -28.9% [at 13.2 µM] and the activity change, negative = cytotoxicity [2] is reported as -22.8% [at 13.2 µM]. It also gave an activation [13] of 7.21% [at 18.1 µM], a viability change, negative = cytotoxic [3] of -17% [at 18.1 µM] and an activity change, negative = cytotoxicity [14] of 2.25% [at 13.2 µM]. The activity change, negative = cytotoxicity [15] was -18.5% [at 13.2 µM], the activation [5] was -9.79% [at 13.2 µM] and the ratio activity, negative = inhibition [6] was -24% [at 13.7 µM]. For the same compound, the activity change, negative = cytotoxicity [11] was -2.44% [at 13.2 µM].
In the case of Cc1ccc(Nc2c(F)cccc2Cl)c(CC(=O)O)c1, the Potency [12] is reported as “inactive”, the Potency [2] is reported as “inactive” and the Potency [3] is reported as “inactive”. For the same compound, the Potency [14] was “inactive”, the Potency [4] was “inactive” and the Potency [15] was “inactive”. The outcome [5] was “inactive”, the outcome [7] was “inactive” and the Potency [8] was “inactive”. For the same compound, the Potency [9] was “inactive”, the Potency [10] was “inactive” and the Potency [11] was “inactive”.
With CC1C(C)(C)C2=C(C(=O)CCC2)C1(C)C (stereo unspecified) the Potency [12] was “inactive”, the Potency [1] was “inactive” and the Potency [2] was “inactive”. The Potency [3] was “inactive”, the Potency [14] was “inactive” and the Potency [4] was “inactive”. The Potency [15] was “inactive”, the outcome [5] was “inactive” and the Potency [16] was “inactive”. For the same compound, the Potency [6] was “inactive”, the Potency [8] was “inactive” and the Potency [10] was “inactive”. For the same compound, the outcome [17] was “inactive”, the outcome [18] was “inactive” and the Potency [11] was “inactive”.
In the case of CCCCCCCC(=O)Oc1c(Br)cc(C#N)cc1Br, the Potency [12] is reported as “inactive”, the Potency [1] is reported as 34.5 µM (active) and the Potency [13] is reported as “inactive”. For the same compound, the Potency [15] was “inactive”, the Potency [9] was “inactive” and the Potency [10] was “inactive”. The outcome [17] was “inactive” and the outcome [18] was “inactive”.
In the case of O=C(C(=O)c1ccco1)c1ccco1, the Potency [12] is reported as “inactive”, the Potency [1] is reported as “inactive” and the Potency [3] is reported as “inactive”. For the same compound, the Potency [4] was “inactive”, the Potency [15] was “inactive” and the outcome [5] was “inactive”. The Potency [16] was “inactive”, the Potency [6] was “inactive” and the Potency [8] was “inactive”. The Potency [10] was “inactive”, the outcome [17] was “inactive” and the outcome [18] was “inactive”.
In the case of O=C(O)c1cccc(Oc2ccccc2)c1, the Potency [12] is reported as “inactive”, the Potency [1] is reported as “inactive” and the Potency [2] is reported as “inactive”. For the same compound, the Potency [13] was “inactive”, the Potency [3] was “inactive” and the Potency [4] was “inactive”. The Potency [15] was “inactive”, the Potency [16] was “inactive” and the Potency [6] was “inactive”. The Potency [8] was “inactive”, the Potency [10] was “inactive” and the outcome [18] was “inactive”. For the same compound, the Potency [11] was “inactive”.
For CNS(=O)(=O)c1cc(C(=O)N2CCC(CCN3C4CCC3CC(n3c(C)nc5ccccc53)C4)(c3cccc(F)c3)CC2)c(Cl)cc1F (stereo unspecified), the Potency [14] was “inactive”, the Potency [16] was 7.76 µM (active) and the Potency [8] was 7.76 µM (active). The Potency [10] was 21.9 µM (active).
With Nc1cccc2c(N)cccc12 the outcome [19] was “inactive”, the Potency [14] was “inactive” and the Potency [15] was “inactive”. The outcome [5] was “inactive”, the outcome [7] was “inactive” and the Potency [11] was “inactive”.
For CCCCCCCC(=O)OCCCCCC, the Potency [12] was “inactive”, the Potency [1] was “inactive” and the Potency [2] was “inactive”. The Potency [13] was “inactive”, the Potency [3] was “inactive” and the Potency [14] was “inactive”. The Potency [4] was “inactive”, the Potency [15] was “inactive” and the outcome [5] was “inactive”. The Potency [16] was “inactive”, the Potency [6] was “inactive” and the Potency [9] was “inactive”. For the same compound, the outcome [17] was “inactive”, the outcome [18] was “inactive” and the Potency [11] was “inactive”.
